High-throughput results: PubChem, National Center for Advancing Translational Sciences (NCATS)
L3MBTL1 block – qHTS Assay for the Inhibitors of L3MBTL1. 230,000 tested, 0.66% active. Lethal(3)malignant brain tumor-like protein 1 (Homo sapiens), Q9Y468. AlphaScreen L3MBTL1–H3K9me1 peptide binding. Potency, µM (series often up to 57.1 µM), inactives show at the top dose activity, negative = inhibition, actives largely listed as inhibitors; also: % is scaled to controls: 0 for no effect and ±100 for the full control effect; nearly all actives have a fitted effect of over 60% in size
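AlphaScreen assay: L3MBTL1 (50 nM final) was preincubated 30 min at room temperature with biotinylated H3(1-15)K9me1 peptide (75 nM final), then 30 min with library compounds; streptavidin donor and nickel chelate acceptor beads (10 ug/mL final) added, 30 min dark.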
BAZ2B block – qHTS Assay for Inhibitors of BAZ2B; Bromodomain adjacent to zinc finger domain protein 2B (Homo sapiens), Q9UIF8; AlphaScreen BAZ2B-H3K14Ac peptide displacement; Potency, µM (titrated, usually from 114 µM), inactives show at the top dose activity change, negative = inhibition, hits mostly inhibitors; 360,000 tested, 4.4% active; AID 504333, 2011; also: % is scaled to controls: 0 for no effect and ±100 for the full control effect; nearly all actives have a fitted effect of over 60% in size
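Compounds, titrated to a top concentration of 110 uM, were incubated 30 min at room temperature with preformed BAZ2B/acetyl-K14 H3 peptide complex (50 nM each). Proximity signal was measured by AlphaScreen after 20 min with beads.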
HP1b chromo inh – HTS for Inhibitors of HP1-beta Chromodomain Interactions with Methylated Histone Tails; Potency, µM (top dose mostly 114 µM), for the others: at the top dose activity change, negative = inhibition, actives largely listed as inhibitors; 390,000 tested, 0.56% active; AlphaScreen HP1-beta / biotin-H3K9me3 peptide binding; AID 540317, 2011; Chromobox protein homolog 1 (Homo sapiens), P83916; also: nearly all actives have a fitted effect of over 70% in size
Target sequence (P83916 whole entry, looked up): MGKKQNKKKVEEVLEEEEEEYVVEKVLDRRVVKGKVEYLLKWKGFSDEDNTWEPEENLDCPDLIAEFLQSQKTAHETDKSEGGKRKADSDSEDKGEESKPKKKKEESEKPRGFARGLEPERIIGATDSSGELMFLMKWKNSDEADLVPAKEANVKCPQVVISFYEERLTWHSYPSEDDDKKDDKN
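HP1-beta protein (50 nM final) preincubated 30 min at room temperature with biotinylated H3(1-18)K9me3 peptide (50 nM) in PBS pH 7.4, 0.01% Tween-20, then compound added for 30 min. AlphaScreen streptavidin donor/nickel chelate acceptor beads (10 ug/mL final), 30 min dark, luminescence read.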
JMJD2A Tudor inh – qHTS Assay for Inhibitors of JMJD2A-Tudor Domain. AlphaScreen JMJD2A-Tudor / H3K4me3 peptide binding. 390,000 tested, 4.4% active. Potency, µM (titrated, usually from 114 µM), inactives show top-dose activity change, negative = inhibition, most hits filed as inhibitors. AID 504339, 2011; also: % is scaled to controls: 0 for no effect and ±100 for the full control effect; nearly all actives have a fitted effect of over 50% in size
G9a inh – qHTS Assay for Inhibitors of Histone Lysine Methyltransferase G9a; Histone-lysine N-methyltransferase EHMT2 (Homo sapiens), Q96KQ7; G9a H3K9 monomethylation, AlphaScreen, 2 h; Potency, µM (series often up to 102 µM), for the others: top-dose activity, negative = inhibition, usual class: inhibitors; 350,000 tested, 8.8% active; AID 504332, 2011; also: % is scaled to controls: 0 for no effect and ±100 for the full control effect; nearly all actives have a fitted effect of over 75% in size
Target sequence (Q96KQ7 913-1193 limits assumed): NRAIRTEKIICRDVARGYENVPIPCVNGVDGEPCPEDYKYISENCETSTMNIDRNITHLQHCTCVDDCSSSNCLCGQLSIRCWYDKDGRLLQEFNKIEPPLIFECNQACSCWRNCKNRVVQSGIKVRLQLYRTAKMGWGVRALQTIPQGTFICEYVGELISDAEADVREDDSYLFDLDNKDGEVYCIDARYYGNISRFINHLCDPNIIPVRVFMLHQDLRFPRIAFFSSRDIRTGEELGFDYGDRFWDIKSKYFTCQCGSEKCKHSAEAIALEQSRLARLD
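Quantitative HTS format: methyltransferase activity on a biotin-tagged H3K9 peptide is measured by AlphaScreen, using a rabbit anti-monomethyl-H3K9 antibody with streptavidin donor and anti-IgG acceptor beads. Final levels are 20 nM enzyme, 500 nM peptide, 20 uM SAM; 2 h RT.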
Sfp inh – qHTS Assay for Inhibitors of Bacillus subtilis Sfp phosphopantetheinyl transferase (PPTase). AID 1490, 2009. 310,000 tested, 3.5% active. 4'-phosphopantetheinyl transferase ffp (Bacillus subtilis), Q9F4F7. Potency, µM, for the others: largest response in the series, negative = inhibition, hits mostly inhibitors. Biochemical Sfp PPTase activity, qHTS;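 also: the enzyme is Sfp with the accession as filed and its product quenches rhodamine fluorescence; 0% = enzyme reaction without inhibitor and -100% = no enzyme wells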
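After 15 min at room temperature with compound, 15 nM Sfp received 5 uM rhodamine-CoA plus 12.5 uM BHQ-2-ybbR (50 mM Hepes pH 7.6, 10 mM MgCl2). Rate came from the fluorescence difference over 30 min, ex 525/em 598 nm.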
* marks the source's active call; other numbers are inactive results; ? = inconclusive; nt = no result given; [ ] = dose if it differs, or a comment. This is a sample that favours compounds with a hit; in the whole collection about 12% have one here. Calls follow the shape of the dose curve; as a rule, active = well fitted curve in the direction sought with a large enough effect; inconclusive = small, poorly fitted or top-dose-only effect, or another doubt; inactive = no such curve, though single readings can be large; an effect the other way counts as inactive or inconclusive. Potency is read from the fitted curve at half-maximal effect.

SMILES	L3MBTL1 block	BAZ2B block	HP1b chromo inh	JMJD2A Tudor inh	G9a inh	Sfp inh
COc1cc(/C=N/S(=O)(=O)c2ccccc2)cc(OC)c1O	nt	-18.2%	12.2%[57 µM]	-20.7%	?	11.4%
O=C1NC(c2cccs2)Nc2sc3c(c21)CCCC3 (stereo not drawn)	-0.9%	1.3%	26.8%	-20.4%	?	44.7µM*
Cc1cc(NS(=O)(=O)c2ccc(NC(=O)/C=C/c3ccco3)cc2)nc(C)n1	-16.9%	-16.8%	-4.7%	-15.5%	50.1µM*	-26.6%
Cc1ccc(C(=O)N/C(=C/c2ccco2)C(=O)Nc2cccc(C)c2)cc1	nt	-34.5%	?	?	?	35.5µM*
COc1ccc(CNc2nc(NCc3ccc(OC)cc3)c3ncn(C4CCCCC4)c3n2)cc1	nt	nt	nt	nt	nt	0.8%
O=C(Nc1nc(-c2ccccc2)cs1)c1cccs1	19.1%	9.7%	41.6%	-11.9%	-6.0%	-2.0%
O=C(NCC(c1ccco1)N1CCCCC1)c1ccc(S(=O)(=O)Nc2ccccc2)cc1 (stereo not drawn)	3.5%	-0.8%	8.1%	-14.8%	3.4%	nt
COc1cccc(CN(C(=O)c2oc3ccccc3c2C)C2CCS(=O)(=O)C2)c1 (stereo not drawn)	nt	-14.8%	16.1%	-12.8%	-9.7%[59 µM]	nt
Cc1ccc(N2CCN(CC(=O)Nc3c(C(=O)C4CC4)oc4ccccc34)CC2)cc1	nt	-4.3%	nt	nt	-26.7%	-18.1%
Cc1cccc(Nc2nnc(SCC(=O)c3ccc(Br)s3)s2)c1C	-14.0%	-35.6%	25.6%	-12.5%	4.47µM*	5.8%
CCn1c(SCC(=O)NC(=O)NCc2ccco2)nc2sc(C)c(C)c2c1=O	nt	-27.4%	42.1%	-5.2%	?	25.1µM*
Cc1ccc(-c2ccc(/C=N/N3C(=O)C4C5C=CC(CC5)C4C3=O)o2)c([N+](=O)[O-])c1 (stereo not drawn)	nt	?	-18.8%	-32.0%	44.7µM*	4.4%
CCCC1C(c2ccco2)NC(c2ccco2)CC1(C)O (stereo not drawn)	-0.4%	nt	?	3.55µM*	6.31µM*	-25.6%
O=C(O)CCCn1c(O)c(C=C2N=c3ccccc3=N2)sc1=S	nt	?	22.7%	-34.5%	-107.3%[59 µM]	12.1%
CCCC(c1nnnn1CC1CCCO1)N1CCN(c2ccccc2)CC1 (stereo not drawn)	0.4%	?	42.4%	-1.4%	56.2µM*	-0.5%
O=C(c1ccco1)N1CCc2ccccc21	nt	16.9%	19.7%	-9.2%	-7.0%	16.2%
COc1ccccc1N=Nc1nc(-c2ccccc2)c(-c2ccccc2)[nH]1	?	10µM*	-71.3%	7.08µM*	?	-3.4%
Cn1c(/C(C#N)=N/O)nc2ccccc21	-1.4%	70.8µM*	6.8%	?	?	-6.0%
CCOC(=O)CN1C(=O)N[C@@H](c2cccc(C(F)(F)F)c2)[C@H](C(=O)OC)[C@H]1C	nt	nt	nt	nt	nt	3.9%
CCN(CC)c1ccc(-c2nc3cnccn3c2NC2CCCC2)cc1	-1.5%	-5.1%	?	79.4µM*	50.1µM*	-24.3%
C=CCC1Cc2c(Br)cccc2C(CC=C)N1 (stereo not drawn)	-23.4%	1.5%	42.5%	12.3%	?	16.9%
Cc1ccc(NC(=S)N(CCN(C)C)Cc2cccs2)c(C)c1	nt	-24.1%	-6.9%	-5.1%	39.8µM*	31.6µM*
COc1ccccc1N1CCN(c2c3c(nc4nncn24)CCC3)CC1	nt	-3.1%	34.0%	-12.9%	-7.8%[59 µM]	nt
COCCCNc1nc2ccccc2nc1NS(=O)(=O)c1ccccc1	7.7%[11.4 µM]	?	52.7%	-8.3%[11.4 µM]	?	14.1%
Cc1oc(-c2ccccc2)cc1C(N)=O	-0.4%	?	0.8%	-17.2%	0.2%[59 µM]	-3.8%
CCCn1c(SC(C)C(=O)NC2CCCC2)n[nH]c1=O (stereo not drawn)	-15.2%	-2.0%	17.7%	-11.7%	-4.0%[0.501 µM]	nt
